Experimental data from PubChem BioAssay (EPA / NIEHS).
Results filed as inconclusive are left out. Activity calls are given as the source filed them. How the source made its calls, unless noted: active means hit-call score of the fitted dose curve at least 0.9, where 1 is the maximum; inactive means score below 0.9.

Assays:
[1] = target: Retinoic acid receptor alpha (Homo sapiens) (UniProt P10276); assay: ATG_DR5_RAR_CIS: Attagene CIS-FACTORIAL HepG2 Assay for human Retinoic Acid Receptor Alpha (RARE), DR5 submotif (AID 2282934); conditions: HepG2 Attagene cis-factorial RARE DR5 reporter, mRNA; actives raise or lower the signal
Chain of Retinoic acid receptor alpha (Homo sapiens) (P10276 whole entry, looked up): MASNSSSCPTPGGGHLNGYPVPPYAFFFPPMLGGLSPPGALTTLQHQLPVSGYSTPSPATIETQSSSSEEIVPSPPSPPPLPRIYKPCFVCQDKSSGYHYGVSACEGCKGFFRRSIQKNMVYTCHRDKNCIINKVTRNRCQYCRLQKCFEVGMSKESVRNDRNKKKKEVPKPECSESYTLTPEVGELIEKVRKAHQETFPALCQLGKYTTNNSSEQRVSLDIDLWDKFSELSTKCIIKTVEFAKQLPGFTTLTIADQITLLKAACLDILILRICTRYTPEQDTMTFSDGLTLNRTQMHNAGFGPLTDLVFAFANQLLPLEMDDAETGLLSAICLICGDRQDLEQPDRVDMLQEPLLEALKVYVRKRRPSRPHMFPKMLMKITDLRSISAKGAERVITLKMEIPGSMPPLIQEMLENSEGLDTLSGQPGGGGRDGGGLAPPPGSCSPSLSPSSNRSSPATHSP
Outline: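 Reporter transcripts from a DR5-regulated unit, measured via RT-PCR plus capillary electrophoresis, reflect endogenous RAR activity in transiently transfected human HepG2 liver cells. Exposure lasted 24 h; gain or loss of signal scored against DMSO.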

[2] = ATG_GLI_CIS: Attagene CIS-FACTORIAL HepG2 Assay for human Zinc Finger Protein GLI1 (AID 2282945); conditions: HepG2, Attagene cis-factorial reporter mRNA, GLI element; actives raise or lower the signal
Outline: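 Bidirectional curve fits relative to DMSO, using reporter mRNA levels from RT-PCR plus capillary electrophoresis. Cells were HepG2 transiently carrying cis-regulated reporter constructs, harvested 24 h after dosing.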

[3] = ATG_GRE_CIS: Attagene CIS-FACTORIAL HepG2 Assay for human Glucocorticoid Response Elements (GRE) (AID 2282947); conditions: HepG2 GRE cis-reporter, Attagene multiplex mRNA; actives raise or lower the signal
Outline: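 Multiplexed cis-reporter mRNA induction, HepG2, 24 h post-dose. RT-PCR, FAM-labelled, HpaI-digested amplicons by CE. Bidirectional fit vs DMSO.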

[4] = ATG_PBREM_CIS: Attagene CIS-FACTORIAL HepG2 Assay for human Phenobarbital-responsive Enhancer Module (PBREM) (AID 2282955); conditions: HepG2 PBREM cis-reporter, Attagene multiplexed transcription; actives raise or lower the signal
Outline: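 Endogenous transcription factors in human liver HepG2 cells drive a PBREM cis-element reporter, whose transcript level after 24 h treatment is quantified by RT-PCR with capillary electrophoresis; activity fitted in both directions against DMSO.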

[5] = ATG_TCF_b_cat_CIS: Attagene CIS-FACTORIAL HepG2 Assay for human T-Cell-Factor with beta-catenin (TCF/b-cat) (AID 2282965); conditions: HepG2 TCF/beta-catenin cis-reporter transcription, actives raise or lower the signal
Outline: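 Endogenous TCF/LEF activity read as reporter transcript level via RT-PCR and capillary electrophoresis fluorescence in transfected HepG2, 24 h exposure; gain or loss of signal fitted against DMSO controls.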

[6] = ATG_M_32_TRANS: Attagene TRANS-FACTORIAL HepG2 Assay for M32 Transcription Factor (Internal Marker) (AID 2282984; active means hit-call score of the fitted dose curve at least 0.9, where 1 is the maximum); conditions: HepG2 Attagene TRANS M32 internal marker reporter
Outline: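 Cell-based TRANS-format assay in HepG2: exogenous chimeric GAL4 reporter units transiently expressed, compounds applied 24 h. Reporter mRNA detected by RT-PCR plus capillary electrophoresis; this readout is an internal background marker.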

[7] = target: Transcriptional activator Myb (Homo sapiens) (UniProt P10242); assay: ATG_Myb_CIS: Attagene CIS-FACTORIAL HepG2 Assay for human Myeloblastosis (Myb) Proto-Oncogene Transcription Factor (AID 2282986); conditions: HepG2 Attagene CIS-FACTORIAL Myb reporter transcription; actives raise or lower the signal
Chain of Transcriptional activator Myb (Homo sapiens) (P10242 whole entry, looked up): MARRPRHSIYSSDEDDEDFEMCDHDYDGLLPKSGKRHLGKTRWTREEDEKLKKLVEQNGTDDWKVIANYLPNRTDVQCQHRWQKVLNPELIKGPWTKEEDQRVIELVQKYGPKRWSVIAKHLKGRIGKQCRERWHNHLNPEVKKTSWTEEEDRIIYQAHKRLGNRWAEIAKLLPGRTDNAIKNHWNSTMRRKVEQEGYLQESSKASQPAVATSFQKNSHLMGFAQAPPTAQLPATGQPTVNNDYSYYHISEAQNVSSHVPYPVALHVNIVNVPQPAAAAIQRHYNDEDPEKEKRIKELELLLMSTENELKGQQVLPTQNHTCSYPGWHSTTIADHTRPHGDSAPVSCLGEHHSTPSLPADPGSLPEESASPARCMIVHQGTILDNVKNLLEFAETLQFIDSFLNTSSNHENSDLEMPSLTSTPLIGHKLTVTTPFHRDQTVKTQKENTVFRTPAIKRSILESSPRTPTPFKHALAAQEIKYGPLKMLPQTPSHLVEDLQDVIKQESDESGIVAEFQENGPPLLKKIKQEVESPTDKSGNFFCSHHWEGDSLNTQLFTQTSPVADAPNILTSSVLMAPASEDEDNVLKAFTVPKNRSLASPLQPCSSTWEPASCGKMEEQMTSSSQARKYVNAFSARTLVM
Outline: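 Reporter transcript levels, quantified by fluorescent RT-PCR and capillary electrophoresis, serve as the read-out. Transfected HepG2 cells carrying cis-promoter reporter units are dosed for 24 hours, and curves are fitted bidirectionally against DMSO controls.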

[8] = target: Nuclear respiratory factor 1 (Homo sapiens) (UniProt Q16656); assay: ATG_NRF1_CIS: Attagene CIS-FACTORIAL HepG2 Assay for human Nuclear Respiratory Factor 1 (NRF1) Orphan Gene (AID 2282987); conditions: HepG2 NRF1 cis-element reporter, Attagene multiplex; actives raise or lower the signal
Chain of Nuclear respiratory factor 1 (Homo sapiens) (Q16656 whole entry, looked up): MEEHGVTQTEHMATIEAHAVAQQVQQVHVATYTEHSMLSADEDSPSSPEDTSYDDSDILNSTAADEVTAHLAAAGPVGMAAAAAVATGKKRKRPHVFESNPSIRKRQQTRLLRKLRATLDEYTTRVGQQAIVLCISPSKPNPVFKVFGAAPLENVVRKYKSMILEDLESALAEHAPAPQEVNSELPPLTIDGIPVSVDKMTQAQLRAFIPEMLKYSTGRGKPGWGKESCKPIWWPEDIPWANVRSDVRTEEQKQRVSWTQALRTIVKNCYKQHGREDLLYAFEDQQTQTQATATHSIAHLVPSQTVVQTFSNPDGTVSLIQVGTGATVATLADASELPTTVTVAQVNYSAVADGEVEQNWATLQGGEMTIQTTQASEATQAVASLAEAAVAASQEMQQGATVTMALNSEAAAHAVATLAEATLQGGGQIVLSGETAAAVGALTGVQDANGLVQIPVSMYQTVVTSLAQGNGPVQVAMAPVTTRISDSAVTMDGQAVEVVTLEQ
Outline: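 Multiplexed cis-reporter assay, HepG2 cells, 24 h treatment. Total RNA → oligo(dT) RT → PCR with reporter-specific primers → 6-FAM primer extension → HpaI cut → CE. Bidirectional fit vs DMSO.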

[9] = target: human Retinoid X Receptor beta (RXRb), RXRB (gene 6257) (UniProt P28702); assay: ATG_RXRb_TRANS: Attagene TRANS-FACTORIAL HepG2 Assay for human Retinoid X Receptor beta (RXRb) (AID 2283013; active means hit-call score of the fitted dose curve at least 0.9, where 1 is the maximum)
Chain of human Retinoid X Receptor beta (RXRb), RXRB (gene 6257) (P28702 whole entry, looked up, the tested form may be a part): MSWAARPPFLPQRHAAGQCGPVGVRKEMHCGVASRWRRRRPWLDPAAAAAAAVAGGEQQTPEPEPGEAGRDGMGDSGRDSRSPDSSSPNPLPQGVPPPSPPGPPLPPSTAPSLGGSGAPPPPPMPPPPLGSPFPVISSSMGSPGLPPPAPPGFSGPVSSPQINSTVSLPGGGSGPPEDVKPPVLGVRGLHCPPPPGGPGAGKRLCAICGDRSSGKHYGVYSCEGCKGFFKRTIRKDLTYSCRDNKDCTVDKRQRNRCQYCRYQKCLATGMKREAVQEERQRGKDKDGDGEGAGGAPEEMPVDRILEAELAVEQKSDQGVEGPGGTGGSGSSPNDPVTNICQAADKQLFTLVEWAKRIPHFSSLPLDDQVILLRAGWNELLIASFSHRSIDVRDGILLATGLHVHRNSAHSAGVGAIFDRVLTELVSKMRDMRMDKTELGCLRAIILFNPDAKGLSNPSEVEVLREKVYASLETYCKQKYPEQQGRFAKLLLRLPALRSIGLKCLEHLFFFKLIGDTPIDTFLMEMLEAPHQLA
Outline: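 After a 24 h incubation with test chemical, transfected HepG2 cells carrying NR-Gal4 fusions and GAL4-UAS reporter transcription units yield RNA whose reporter cDNA is FAM-labelled, HpaI-cut and sized by capillary electrophoresis; increases over DMSO are scored.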

[10] = TOX21_p53_BLA_p2_viability: Viability Assessment in the Tox21 HCT-116 p53 Agonism Beta-lactamase Assay, Phase 2 (AID 2283591; active means hit-call score of the fitted dose curve at least 0.9, where 1 is the maximum;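 further: actives lower the ATP signal meaning cytotoxicity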)
Outline: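 Cytotoxicity readout: CellTiter-Glo ATP luminescence, 30 min at room temperature, after the beta-lactamase read. Cells were HCT116 exposed 16 h at 37C to compounds pin-transferred at 217-fold dilution from DMSO stocks.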

[11] = target: Cellular tumor antigen p53 (Homo sapiens) (UniProt P04637); assay: TOX21_p53_BLA_p2_ratio: Tox21 HCT-116 p53 Agonism Beta-lactamase Assay, Ratio, Phase 2 (AID 2283592; active means hit-call score of the fitted dose curve at least 0.9, where 1 is the maximum)
Chain of Cellular tumor antigen p53 (Homo sapiens) (P04637 whole entry, looked up): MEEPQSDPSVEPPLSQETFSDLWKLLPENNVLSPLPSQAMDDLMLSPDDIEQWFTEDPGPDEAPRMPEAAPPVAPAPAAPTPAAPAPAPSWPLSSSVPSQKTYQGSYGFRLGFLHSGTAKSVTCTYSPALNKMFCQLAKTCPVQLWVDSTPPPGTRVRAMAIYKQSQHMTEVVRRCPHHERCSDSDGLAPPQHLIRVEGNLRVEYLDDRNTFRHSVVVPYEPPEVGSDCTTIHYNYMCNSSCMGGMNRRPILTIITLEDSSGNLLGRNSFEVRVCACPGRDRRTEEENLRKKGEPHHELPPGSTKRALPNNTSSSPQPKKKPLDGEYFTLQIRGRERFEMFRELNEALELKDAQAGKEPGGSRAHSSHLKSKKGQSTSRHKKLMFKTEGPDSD
Outline: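 Readout: blue/green (460/530 nm) FRET emission ratio after 2 h CCF4-AM loading at room temperature, excitation 405 nm. HCT116 p53 bla cells, 16 h compound exposure at 37C, 5% CO2; agonist direction fitted against DMSO baseline.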

[12] = target: Cellular tumor antigen p53 (Homo sapiens) (UniProt P04637); assay: TOX21_p53_BLA_p3_ratio: Tox21 HCT-116 p53 Agonism Beta-lactamase Assay, Ratio, Phase 3 (AID 2283596; active means hit-call score of the fitted dose curve at least 0.9, where 1 is the maximum)
Outline: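 Cells were seeded at 4000/well, rested 5 h at 37C, then dosed with DMSO compound solutions (217-fold dilution) for 16 h. CCF4-AM substrate was loaded for 2 h at room temperature, and the 460/530 nm emission ratio was fitted for gain of signal versus DMSO.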

[13] = target: Cellular tumor antigen p53 (Homo sapiens) (UniProt P04637); assay: TOX21_p53_BLA_p5_ratio: Tox21 HCT-116 p53 Agonism Beta-lactamase Assay, Ratio, Phase 5 (AID 2283599; active means hit-call score of the fitted dose curve at least 0.9, where 1 is the maximum)
Outline: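 Beta-lactamase reporter ratio (blue 460 nm over green 530 nm, 405 nm excitation) after 2 h CCF4-AM loading, in HCT-116 cells exposed 16 h at 37 C to compounds pinned at 217-fold dilution. Increases relative to DMSO baseline scored.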

[14] = TOX21_p53_BLA_p5_viability: Viability Assessment in the Tox21 HCT-116 p53 Agonism Beta-lactamase Assay, Phase 5 (AID 2283600; active means hit-call score of the fitted dose curve at least 0.9, where 1 is the maximum)
Outline: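 ATP luminescence (CellTiter-Glo, 30 min, RT) served as the viability read-out, with loss of signal indicating cytotoxicity. Compounds in DMSO were pinned at a 217-fold dilution onto 4000 cells/well and incubated 16 h, 37C.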

[15] = target: Cellular tumor antigen p53 (Homo sapiens) (UniProt P04637); assay: TOX21_p53_BLA_p4_ratio: Tox21 HCT-116 p53 Agonism Beta-lactamase Assay, Ratio, Phase 4 (AID 2283601; active means hit-call score of the fitted dose curve at least 0.9, where 1 is the maximum)
Outline: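 Signal is the blue/green (460nm/530nm) ratio of cleaved versus uncleaved CCF4-AM substrate, read after 2 h substrate loading. Cells were HCT116 carrying the p53-responsive beta-lactamase reporter, dosed 16 h at 37C, 5% CO2; CellTiter-Glo measured in parallel.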

[16] = target: X-box-binding protein 1 (Homo sapiens) (UniProt P17861); assay: ATG_Xbp1_CIS: Attagene CIS-FACTORIAL HepG2 Assay for human X-box Binding Protein 1 (XBP1) (AID 2282972); conditions: HepG2 XBP1 cis-element reporter, Attagene multiplex; actives raise or lower the signal
Chain of X-box-binding protein 1 (Homo sapiens) (P17861 whole entry, looked up): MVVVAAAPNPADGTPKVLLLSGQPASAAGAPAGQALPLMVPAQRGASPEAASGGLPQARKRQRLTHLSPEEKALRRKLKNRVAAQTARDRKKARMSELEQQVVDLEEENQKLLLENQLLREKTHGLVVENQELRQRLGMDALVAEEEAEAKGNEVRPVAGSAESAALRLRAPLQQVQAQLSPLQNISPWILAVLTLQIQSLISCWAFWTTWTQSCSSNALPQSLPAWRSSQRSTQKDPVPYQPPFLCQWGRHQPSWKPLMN
Outline: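 Reporter transcripts were quantified by RT-PCR with fluorescent primer extension and capillary electrophoresis after 24 h chemical exposure. Cells: transiently transfected HepG2 carrying cis-regulated reporter constructs; data fitted bidirectionally relative to DMSO.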

[17] = ATG_GAL4_TRANS: Attagene TRANS-FACTORIAL HepG2 Assay for GAL4 (Internal Marker) (AID 2282976; active means hit-call score of the fitted dose curve at least 0.9, where 1 is the maximum); conditions: HepG2 Attagene TRANS GAL4 internal marker reporter
Outline: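 RT-PCR/capillary electrophoresis readout of reporter mRNA. HepG2, transient MRTU transfection (GAL4-UAS reporters), 24 h compound exposure. Background-control endpoint, positive direction vs DMSO baseline.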

[18] = ATG_NF_kB_CIS: Attagene CIS-FACTORIAL HepG2 Assay for human Nuclear Factor Kappa B (NF-kB) (AID 2282991); conditions: HepG2 Attagene cis-factorial NF-kB reporter mRNA; actives raise or lower the signal
Outline: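 Transient MRTU transfection of human HepG2 liver cells → 24 h chemical exposure → total RNA, oligo(dT) RT → PCR, 6-FAM primer extension, HpaI digest 2 h 37 C → CE fragment analysis. Bidirectional fitting, DMSO negative control.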

[19] = ATG_Oct_MLP_CIS: Attagene CIS-FACTORIAL HepG2 Assay for human Octamer-Binding Transcription Factor (Oct) (AID 2282993); conditions: HepG2 Attagene cis-factorial Oct reporter, mRNA; actives raise or lower the signal
Outline: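 HepG2, transient MRTU transfection, cis promoter elements; 24 h dosing; RT-PCR/CE fluorescence read-out of reporter mRNA; fit both directions vs DMSO.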

[20] = target: Hepatocyte nuclear factor 4-alpha (Homo sapiens) (UniProt P41235); assay: ATG_HNF4a_TRANS: Attagene TRANS-FACTORIAL HepG2 Assay for human Hepatocyte Nuclear Factor 4 alpha (HNF4a) (AID 2282982; active means hit-call score of the fitted dose curve at least 0.9, where 1 is the maximum); conditions: HepG2 HNF4a transactivation reporter, mRNA readout
Chain of Hepatocyte nuclear factor 4-alpha (Homo sapiens) (P41235 whole entry, looked up): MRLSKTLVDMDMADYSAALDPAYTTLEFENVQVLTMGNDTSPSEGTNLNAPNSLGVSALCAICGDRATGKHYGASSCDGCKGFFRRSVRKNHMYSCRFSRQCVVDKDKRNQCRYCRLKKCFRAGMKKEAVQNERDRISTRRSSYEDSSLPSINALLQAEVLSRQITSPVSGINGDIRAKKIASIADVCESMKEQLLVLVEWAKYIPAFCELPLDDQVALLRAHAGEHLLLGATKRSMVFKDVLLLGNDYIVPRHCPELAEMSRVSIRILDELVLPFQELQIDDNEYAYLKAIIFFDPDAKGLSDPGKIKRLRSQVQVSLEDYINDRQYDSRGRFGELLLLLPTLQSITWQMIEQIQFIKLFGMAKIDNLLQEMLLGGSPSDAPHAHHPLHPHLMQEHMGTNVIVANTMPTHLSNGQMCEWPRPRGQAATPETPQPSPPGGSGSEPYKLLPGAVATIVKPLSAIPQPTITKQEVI
Outline: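 Multiplexed reporter assay: transfected HepG2, 24 h exposure, total RNA → oligo(dT) RT → PCR → 6-FAM extension → HpaI digest → CE fluorescence. DMSO = negative control.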

Measured: AC50

Sc1nc2ccccc2s1
active: [10] 0.000211 µM | [14] 0.000128 µM
inactive: [1] | [2] | [3] | [4] | [5] | [6] | [7] | [8] | [9] | [11] | [12] | [13] | [15]

CCCCNC(N)=O
inactive: [1] | [2] | [3] | [4] | [16] | [17] | [7] | [8] | [18] | [19] | [9] | [10] | [11] | [12] | [13] | [14] | [15]

O=C(c1ccccc1)c1ccccc1O
inactive: [1] | [2] | [3] | [4] | [6] | [8] | [18] | [19]
active: [5] 129 µM | [9] 75.9 µM

CCC(C)=NO
inactive: [1] | [3] | [4] | [20] | [6] | [8] | [19] | [10] | [11] | [12] | [13] | [15]

C=CCOC(=O)C(=C)C
inactive: [1] | [2] | [3] | [4] | [16] | [17] | [20] | [7] | [8] | [19] | [9] | [11] | [12] | [13] | [15]

CCCCC(CC)COC(=O)CS (configuration not stated)
inactive: [1] | [3] | [5] | [16] | [17] | [6] | [18] | [19] | [9] | [10] | [11] | [12] | [15]

CC/C=C\CC/C=C/C(OCC)OCC
active: [18] 100 µM
inactive: [1] | [2] | [3] | [4] | [5] | [16] | [20] | [6] | [7] | [8] | [13]

C=CCOCC(CC)(CO)COCC=C
inactive: [1] | [2] | [3] | [4] | [5] | [16] | [7] | [18] | [19] | [9] | [10] | [11] | [12] | [14]

CNC[C@H](O)[C@@H](O)[C@H](O)[C@H](O)CO
inactive: [1] | [4] | [16] | [6] | [8] | [18] | [19] | [10] | [11] | [12] | [13] | [14] | [15]

CCCCCC1CCCC(=O)O1 (configuration not stated)
inactive: [1] | [2] | [3] | [4] | [16] | [17] | [20] | [6] | [7] | [18] | [19] | [9] | [10] | [11] | [13] | [15]
